The whole screen tested about 48,000 compounds, of which about 13,000 (27%) showed an effect of 50% or more. This is one part of the list.
test system: Wolbachia pipientis; assay: Anti-Wolbachia Cell-Based Screen; format: functional; set-up: scale not given: in the data most compounds retested in dose-response had high values; settings: 5 µM

Row | Compound | Percent Effect [%]
1 | Cc1cc(C(=O)N2CCCC(c3noc(C)n3)C2)[nH]n1 (stereo unspecified) | -10.2
2 | CC(C)=CCn1ncc(N2CCOCC2)cc1=O | 1.937
3 | Cc1cnc(C(=O)N2CCCCC2c2[nH]ncc2S(C)(=O)=O)cn1 (stereo unspecified) | -8.056
4 | O=C1CCC2(CCCN(C(=O)c3cnccn3)CC2)N1 (stereo unspecified) | -28.51
5 | COc1ccc(S(=O)(=O)NCCCc2ccc(N(C)C)cc2)cc1Cl | 10.52
6 | CN1CCN(Cc2cccnc2)C2(CCN(c3ncccn3)C2)C1=O.O=C(O)C(F)(F)F.O=C(O)C(F)(F)F (stereo unspecified) | -6.592
7 | O=C(NC[C@H]1CC[C@H](c2nnc(-c3cccnc3)o2)CC1)C1CC1 | 169.2
8 | CC(C)Nc1cc(-c2c[nH]nc2C2CCN(C(=O)C3CC3)C2)ccn1 (stereo unspecified) | 259.2
9 | COCCN1CC(C(=O)NCc2ccnc(-n3cccn3)c2)CC1=O (stereo unspecified) | -1.182
10 | COc1ccccc1CCNC(=O)CNC1CCc2nc(C)nn2C1 (stereo unspecified) | -4.852
11 | Cl.Fc1cccc(CN2CCC(c3cc4ncccc4cn3)CC2)c1F | 64.82
12 | Cc1nccc([C@@H]2C[C@H]3CN(S(=O)(=O)c4ccccc4)C[C@H]3O2)n1 | 93.7
13 | Cc1ncc(-c2ccnc(N3CCC[C@@H]3CO)n2)c(-c2cccnc2)n1 | 102.7
14 | COc1ccc(-c2nc(CN3CCCS3(=O)=O)co2)cc1 | -14.94
15 | O=C(NC[C@H]1CC[C@H](c2ccnc3ncnn32)CC1)C1CC1 | 132.8
16 | CC(C)N1CCO[C@@H]2CN(C(=O)Cc3cccs3)CC[C@@H]2C1.O=C(O)C(F)(F)F | 111.3
17 | CNc1nc(C(=O)NCc2cccnc2N(C)C2CCCCC2)cs1 | 1.168
18 | O=C(NCCNc1ncccn1)N1CCSCC1 | -3.552
19 | O=C1NCCN1C1CCN(Cc2nc(-c3ccoc3)no2)CC1 | 0.168
20 | CC(C(=O)N1CCCC1)n1nc(-c2cccs2)cc(N)c1=O (stereo unspecified) | 96.9
21 | Cc1nc(C)c(-c2nnc(SCC(=O)O)n2C(C)c2ccccc2)o1 (stereo unspecified) | 4.033
22 | COc1ccc(OC)c(CCNC(=O)NC(C)Cn2ccnc2)c1 (stereo unspecified) | -5.904
23 | Cc1cnc(C(=O)N2CCN(C(=O)CC(C)C)[C@@H]3CS(=O)(=O)C[C@@H]32)cn1 | -11.52
24 | NC(=O)CN1CCC(OCc2ccc(Cl)c(Cl)c2)CC1 | 99.68
25 | Cc1n[nH]cc1CNCC(O)c1ccc(F)c(F)c1.Cl (stereo unspecified) | -9.621
26 | O=C(c1ccc(C2CCCO2)s1)N1Cc2ccccc2C1 (stereo unspecified) | -6.563

Row | Compound | Percent Effect [%]
27 | CC(C)CN1CCC2(CCN(Cc3nccs3)CC2)C1=O.O=C(O)C(F)(F)F | 1.148
28 | CC1CN(C)c2ccccc2CN1C(=O)c1cc[nH]c(=O)c1 (stereo unspecified) | -17.5
29 | CCC(=O)N1CCCC1c1nccnc1Nc1nc(C)cc(C)n1 (stereo unspecified) | 4.912
30 | COc1ccccc1OCCCc1cc(C#N)ccn1 | -8.074
31 | CN(C)C(=O)COC[C@]12COC[C@H]1CN(CC1CCC1)C2.O=C(O)C(F)(F)F | -8.978
32 | Cc1nc(CN(C)C2CCN(Cc3cccc4c3OCCO4)C2)no1 (stereo unspecified) | 98.62
33 | COc1cc(N2CCCC3(CCN(c4cccnc4)C3=O)C2)ncn1.O=C(O)C(F)(F)F (stereo unspecified) | -87.96
34 | COc1cccc(N2CC3(CCN(c4ccncn4)C3)CC2=O)c1 (stereo unspecified) | -12.13
35 | O=C(NCCC1CCCCO1)c1coc(COc2ccc(F)cc2)n1 (stereo unspecified) | -18.68
36 | CC(Cn1cncn1)Nc1ccc(-c2nccn2C)nn1 (stereo unspecified) | -4.731
37 | Cn1cc(C2CCCN2C(=O)CS(=O)(=O)C2CCCC2)cn1 (stereo unspecified) | 4.822
38 | CCCc1nc(CNc2cccc(C(=O)N3CCCC(O)C3)c2)no1 (stereo unspecified) | 1.271
39 | C[C@@H]1CN(C2(C(=O)N3CCOCC3)Cc3ccccc3C2)C[C@H](C)O1 | -3.118
40 | CC(=O)NCC(=O)N1CCn2cc(CN3CCN(C)CC3)nc2C1.O=C(O)C(F)(F)F.O=C(O)C(F)(F)F | -9.16
41 | Cc1cccnc1NC(=O)c1ccc(-n2cncn2)nn1 | -9.23
42 | Cn1ccnc1COc1ccc(CO)cc1 | 4.503
43 | CC(C)Nc1ncnc2c1CCN(c1cc(C(F)(F)F)ncn1)CC2 | -0.2205
44 | CC(C)OC(=O)NCc1ccc(NCc2cnn(C(C)(C)C)c2)cc1 | 104.7
45 | CCCS(=O)(=O)NCCc1ncc(C)s1 | 113.4
46 | O=C(O)c1cccnc1CN1CCCC1CCc1ccccc1 (stereo unspecified) | 101.7
47 | CN1CCC(Cc2noc(-c3cn(Cc4ccccc4Cl)nn3)n2)CC1 | 21.53
48 | O=C(Nc1ccccc1)N1C[C@@H]2OCCN(C(=O)c3ccco3)[C@@H]2C1 | 7.532
49 | COCCC(=O)N(C)Cc1nc(C(F)(F)F)cs1 | 98.57
50 | CC(C)C(=O)N1CCC(n2nc(-c3ccco3)ccc2=O)CC1 | 101.9
51 | Cc1cc(F)ccc1NS(=O)(=O)c1cc2c(c(C(=O)O)c1)OCCO2 | 118

From ChEMBL document CHEMBL3988442, “University of Dundee, Small-Polar-MMV Screening Library” (2021)
